Screening results as filed in PubChem.
Sampled rows, rich in hits. Any-hit rate of the full collection: about 5.4%.
Mdm2 MdmX PPI: inhibitors of human Mdm2/MdmX interaction | inhibition, % at 8 µM | SaOS-2 split-luciferase Mdm2/MdmX complementation, luminescence | hit rate 3% among 330,000;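 active = inhibition of at least 50% at 8 µM in the primary screen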
Calb FLC: C. albicans growth modulation with fluconazole. growth inhibition, % (concentration not given with the values). hit rate 0.57% among 300,000. C. albicans CaCi-2 (fluconazole-resistant clinical isolate) + fluconazole, Alamar Blue growth, 48 h. AID 1979;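 active = growth inhibition above about 58% in most replicates, limit read from the data, passing the limit was not always enough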;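 also: all wells also contain fluconazole at 8 µg/ml as a sub-toxic cotreatment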
SKKanGAS inh: blocks kanamycin growth of S. pyogenes SKKanGAS strain; AID 1662; inhibition, % at 7.5 µM; hit rate 1.3% among 300,000; BacTiter-Glo, 6 h;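 active = mean replicate score, as percent of positive control median, at least 50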;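 also: strain carries kanamycin resistance gene driven by streptokinase promoter and grows in 40 µg/ml kanamycin; loss of luminescence reflects streptokinase promoter inhibition or plain growth inhibition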
CSC inhib: cancer stem cell inhibition. hit rate 1.1% among 300,000. cancer stem cell-like cells viability, luminescence. inhibition, % at 7.5 µM; in the data active = inhibition above about 75%; tested in HMLE shEcad cells
MPTP block: permeability transition pore inhibition. hit rate 1.4% among 360,000. isolated mouse mitochondria, Ca2+ swelling absorbance, 30 min. inhibition, % at 10 µM;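 active = inhibition of 50% or more, scaled per plate between neutral and stimulator controls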
Beta apoptosis: blocks beta cell apoptosis; hit rate 0.8% among 300,000; AID 435005; INS-1E cytokine-induced death, ATP luminescence, 48 h; percent of positive-control rescue, neutral wells zero; protection from apoptosis, % (no concentration beside the values);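 active = Every replicate reaches about 75%, or at least half do and their mean reaches it too, limit read from the data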;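 also: higher means more ATP so stronger rescue from cytokine killing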
Mdm2 MdmX conf: confirmation of human Mdm2/MdmX interaction inhibitors. shares compounds with Mdm2 MdmX PPI. Mdm2-MdmX binding, luminescent assay. inhibition, % at 8 µM. hit rate 55% among 10,000; in the data active = inhibition above about 40%
FLuc counter: full-length luciferase inhibition in Mdm2/MdmX counter-screen; shares compounds with Mdm2 MdmX PPI; hit rate 77% among 6,200; SaOS-2 full-length luciferase counterscreen, luminescence; AID 504607; inhibition, % at 8 µM;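 active = mean inhibition at 8 µM reaching about 37%, which flags the compound as non-specific, limit read from the data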;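 also: p53-null SaOS-2 cells with luciferase driven by a doxycycline-inducible promoter; compound on cells about two nights before reading with doxycycline added after day one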
Numbers stand for hits; n = inactive; x = no result given.

SMILES	Mdm2 MdmX PPI	Calb FLC	SKKanGAS inh	CSC inhib	MPTP block	Beta apoptosis	Mdm2 MdmX conf	FLuc counter
COc1ccc(/C=N/Nc2nnc(-c3ncc[nH]3)c3ccccc23)cc1	52	n	n	n	n	n	n	x
O=c1[nH]c(CSc2nnnn2-c2ccccc2)nc2ccccc12	n	n	n	n	n	x	x	x
COc1ccc(OC)c(CN2CCN(C(=O)c3ccc(C)c(S(=O)(=O)Nc4ccccc4OC)c3)CC2)c1	x	x	x	x	n	x	x	x
CCc1ccc(NC2=CC(=O)C(=O)c3ccccc32)cc1	69.7	x	x	x	n	x	64.8	85.0
COc1cccc2c1C(=O)c1c(O)c3c(c(O)c1C2=O)C[C@@](O)(C(=O)CO)C[C@@H]3O[C@H]1C[C@H](N)[C@H](O)[C@H](C)O1	99.0	x	107.2	n	n	n	99.2	n
CCCc1ccc(C(=O)O/N=C(\N)c2ccccn2)cc1	62.7	n	n	n	n	n	70.0	61.4
CSc1nc(-c2ccc(Cl)cc2)nc(N)c1C#N	67	n	n	n	n	n	44	73
Cc1ccccc1OCC(=O)Nc1ccccc1N1CCOCC1	50	n	n	n	n	n	n	x
Cc1nc2ncccn2c1-c1csc(Nc2ccccc2)n1	62	n	n	n	n	n	n	x
c1ccc2c(c1)ncn2-c1ccc(-c2ccnc(-c3ccncc3)n2)cc1	53	n	n	n	n	n	n	x
CCc1cc2cc3c(cc2nc1SCC(=O)Nc1nccs1)OCO3	71	n	n	n	n	n	n	x
CCC(=O)N1CC2(CC(c3cccc(NC(=O)CC(c4ccccc4)c4ccccc4)c3)=NO2)C[C@H]1C(N)=O (stereo partly specified)	n	n	n	n	n	n	x	x
COc1ccccc1N1CCN(C(=O)c2oc3ccc(Br)cc3c2C)CC1	56.9	n	n	n	n	n	57.9	53.7
C#CCN1C(=O)C(O)(CC(=O)/C=C/c2ccco2)c2ccccc21 (stereo unspecified)	n	n	n	n	n	n	x	x
Cc1nc(NC(=O)C2CC2)sc1C(=O)Nc1cccc(Cl)c1	n	n	n	n	n	n	x	x
COc1cccc(NC(=O)Nc2nc(-c3ccc(OC)c(OC)c3)cs2)c1	96	n	n	104	n	n	98	52
COc1ccc(-c2sc3cc(OC)c(OC)cc3c2C#CCO)cc1	n	x	x	x	n	x	x	x
O=C(O)c1cccc(COc2ccccc2Cl)c1	69	n	n	n	n	n	69	50
CSc1nccc(-c2nn(-c3ccc(C)cc3)ccc2=O)n1	51	n	n	n	n	n	73	59
CCOc1ccc(OCC(=O)Nc2ccccc2N2CCCC2)cc1	51	n	n	n	n	n	72	60
CCN(CC)CCCN(C(=O)c1ccc(OC)cc1)c1nc(-c2ccc(OC)cc2)cs1	50	n	n	n	n	n	40	58
CCN(CC)CCCn1c2c(c(SCC(=O)Nc3ccc4c(c3)OCO4)nc1=O)CCC2	n	n	n	n	n	n	x	x
Oc1cccc(C2c3[nH]c4ccccc4c3CCN2Cc2ccc3c(c2)CCO3)c1 (stereo unspecified)	58	n	n	n	n	n	43	53
O=C1C=C(Nc2ccccc2)c2ccccc2C1=O	52.7	n	68.1	x	n	x	n	x
Cc1ccc(-n2nc(C)cc2Nc2ncc(Cl)cc2Cl)cc1	n	n	n	n	n	n	x	x
SMILES	Mdm2 MdmX PPI	Calb FLC	SKKanGAS inh	CSC inhib	MPTP block	Beta apoptosis	Mdm2 MdmX conf	FLuc counter
C(=N\Nc1nc2ccccc2[nH]1)/c1cccc2cccnc12	65	n	n	100	n	x	66	45
CC(NC(=O)c1ccc(CS(C)(=O)=O)cc1)c1cccc2ccccc12 (stereo unspecified)	n	n	n	x	n	n	x	x
CC(C)N=C(NS(=O)(=O)c1ccccc1)C(Cl)(Cl)Cl	83.5	n	n	n	n	n	59.9	73.7
Cc1cc(C)c2c(N)c(C(=O)c3ccccc3Cl)sc2n1	n	n	n	n	n	n	x	x
COc1ccc(S(=O)(=O)c2cnc3ccccc3n2)cc1	n	n	n	n	n	n	x	x
O=C(/C=C/c1ccc2c(c1)OCO2)NCCSCc1ccc(Cl)cc1Cl	n	n	n	x	n	x	x	x
Clc1cccc(OCc2nc(-c3ccncc3)no2)c1	n	n	n	n	n	n	x	x
Clc1ccc2scc(CN3CCCC3)c2c1	n	n	n	n	n	n	x	x
O=C(CSCc1cccc(Cl)c1)N/N=C/c1ccc(OCC(=O)N2CCCCC2)cc1	n	n	n	x	n	x	x	x
CCc1ccc(-c2cc(C)no2)cc1S(=O)(=O)N1CCN(c2ccccn2)CC1	n	n	n	n	n	n	x	x
Cc1ccc(S(=O)(=O)N2C[C@H]3N(C(=O)OC(C)C)N(C(=O)OC(C)C)C[C@H](OC(=O)NC4CC4)[C@@]3(O)C2)cc1	x	x	x	x	n	x	x	x
COC(=O)c1sccc1Oc1c(Cl)cccc1[N+](=O)[O-]	n	n	n	n	n	n	x	x
O=C(CCl)Nc1ccc(Oc2cnc3ccccc3n2)cc1	67	n	n	n	n	n	49	n
CC(=O)Nc1ccc(N=Cc2c(O)c(C(=O)Nc3ccccc3)cc3ccccc23)cc1	77.9	n	60.7	97.7	x	n	n	103.5
Cc1ccc(-n2c(N)c(C(=O)Nc3c(C)n(C)n(-c4ccccc4)c3=O)c3nc4ccccc4nc32)cc1C	51	n	n	n	x	n	n	x
COc1cc(C(=O)NC(=S)Nc2ccc3c(c2)OCO3)cc(OC)c1OC	n	n	n	n	n	n	x	x
COc1ccc(/C=C2\CCCc3c2nc2ccccc2c3C(=O)OCC(=O)c2c(N)n(C)c(=O)n(C)c2=O)cc1	86	n	n	n	x	n	79	44
O=C(c1cc2c(s1)-c1ccccc1S(=O)(=O)C2)N1CCCC1	n	n	n	n	n	n	x	x
